From PubChem BioAssay AID1878 (Sanford-Burnham Center for Chemical Genomics, 2009) come the findings set out here.

What is called inhibition is the relative decrease from the control value, in per cent.

Screen size: about 1,000 compounds; about 200 (20%) were called active. Rule as the data show it: active = inhibition above about 55%; inactive = the rest. These entries were drawn from the full list. Entries with a potency or affinity are not part of this list.

For this test, the target named is Dual specificity protein phosphatase 3 (Homo sapiens) (UniProt P51452). The test can be described thus: VHR1 phosphatase inhibitors, biochemical (AID 1878). Conditions: recombinant VHR phosphatase, fluorogenic substrate; at 13.3 µM; stronger effect = higher value.
Sequence of Dual specificity protein phosphatase 3 (Homo sapiens) (P51452 whole entry, looked up): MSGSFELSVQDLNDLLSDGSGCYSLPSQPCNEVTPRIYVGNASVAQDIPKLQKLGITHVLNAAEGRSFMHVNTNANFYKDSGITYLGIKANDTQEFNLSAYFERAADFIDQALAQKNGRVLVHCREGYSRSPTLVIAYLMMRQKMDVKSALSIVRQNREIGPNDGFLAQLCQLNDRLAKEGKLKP
For `O=S(=O)(Nc1ccc2ccccc2n1)c1ccccc1Cl`, the inhibition was 3.5% (inactive). Regarding `CCOC(=O)C1(Cc2ccccc2)CCCN(C(=O)c2ccc(-n3ccnc3)cc2)C1` (stereo not drawn), the inhibition is -9.5% (inactive). Consider `O=C(Nc1ccccc1-c1nnn(CC(=O)N2CCOCC2)n1)c1ccc(F)cc1`, for which the inhibition was -1.6% (inactive). The same measure for `CC(=O)c1ccc(NC(=O)CSc2nc(C)cc(C)c2C(N)=O)cc1`: -9.9% (inactive); for `Nc1c2c(nc3c1CCCC3)CCCC2` (tested in a mixture with another compound): -12.1% (inactive); for `Cc1ccc(-n2cccn2)c([C@@H]2C[C@H]3CN(C)C(=O)[C@]34CCCN24)c1`: -6.3% (inactive). The figure for `CCCOc1ccc(-c2c(C(=O)N/N=C/c3cccnc3)nnn2-c2nonc2N)cc1` is 96.5% (active). The figure for `O=c1oc(-c2ccccc2Cl)nc2ccsc12` is 5.6% (inactive); for `COc1ccccc1CCNC(=O)c1cc(-c2ccncc2)nc2ccc(Br)cc12` it is 70.1% (active); for `CN(c1ccc(C(=O)N2CCCCC2)cc1)S(C)(=O)=O` it is 27% (inactive).

Consider `COc1cccc(COC(=O)C2CCN(C(=O)c3ccccc3C)CC2)c1OC`, for which the inhibition is -4.4% (inactive). Regarding `CC1=C(C(=O)OC(C)C)C(c2ccc3c(c2)OCO3)NC(=O)N1` (stereo not drawn), the inhibition is -7.6% (inactive).

Take `COc1ccccc1C(=O)NNC(=O)CCN1C(=O)/C(=C\c2ccccc2)SC1=S`: the inhibition is 38.1% (inactive). The figure for `CCN1CCN(C(=O)c2cc3ccc(OC)cc3[nH]2)CC1` is 10.9% (inactive); for `Cc1nnc(NC(=O)c2cccc(Br)c2)s1` it is 4% (inactive); for `COc1ccc(-c2nnc(Nc3nc4c(OC)cccc4s3)o2)cc1` it is 95.5% (active). Regarding `Cc1cccc(CSc2[nH]c(=O)ncc2C)c1`, the inhibition is 1% (inactive).

Consider `O=C(CN1CCN(S(=O)(=O)c2ccc(Br)cc2)CC1)c1ccc(O)c(O)c1`, for which the inhibition is -4.1% (inactive). Regarding `Cc1ccc(OCCCCN2CCCCC2)c(C)c1`, the inhibition was 5.4% (inactive).

For `CC(=O)NCCc1nc2cc(NC(=O)c3ccc([N+](=O)[O-])cc3)ccc2n1C`, the inhibition is -5.3% (inactive). In the case of `Cc1ccc(-n2ncc3c2CCCC3NC(=O)CCc2cnccn2)cc1C` (stereo not drawn), the inhibition was -2.7% (inactive).

As to `Cc1ccc(NC(=O)COc2cccc(/C=C3\SC(=S)N(CCC(=O)O)C3=O)c2)cc1Cl`, the inhibition was 79.2% (active). The same measure for `CC(C(=O)Nc1cccc(S(=O)(=O)N2CCOCC2)c1)N1CCN(C)CC1` (stereo not drawn): -1.7% (inactive); for `Cn1c(=O)[nH]c(=O)c2c1[nH]c(=S)n2CCCc1ccccc1`: 2.5% (inactive).

Take `CCCC(NC(=O)Cc1c(C)c2cc3c(C)c(C)oc3c(C)c2oc1=O)C(=O)N[C@@H](Cc1ccccc1)C(=O)O` (stereo partly drawn): the inhibition was 68.8% (active). As to `Cc1cccc(NC(=O)Cc2nnc(NC(=O)Nc3ccccc3F)s2)c1`, the inhibition was 16.3% (inactive). On to `Cc1cc(N2CCN(c3ncccn3)CC2)nc2c(C)cccc12`, for which the inhibition is 3.7% (inactive). Take `Cc1cccc(-n2c(N)c(C(=O)N3CCN(C)CC3)sc2=S)c1`: the inhibition is 36.6% (inactive). `C=CCN(C(=O)CNC(=O)c1cccs1)C(C(=O)NC(C)(C)C)c1ccccc1` (stereo not drawn): the inhibition is -6% (inactive). For `CN(CCCNC(=O)c1ccccc1F)CCCNC(=O)c1ccccc1F`, the inhibition was 15.1% (inactive). The same measure for `Cc1ccc(S(=O)(=O)N2CCCCC2)c2nsnc12`: -2% (inactive). The figure for `CCCN1CCN(CCNC(=O)Nc2cc(C)ccc2C)CC1` is -9.3% (inactive); for `CCOc1ccc(S(=O)(=O)N2CCOCC2)cc1NC(=O)CSCC(=O)Nc1cccc(C)c1` it is -2.1% (inactive); for `CN(C)C(=O)/C(=C/c1ccc(-c2cccc([N+](=O)[O-])c2)o1)NC(=O)c1ccccc1` it is 1.2% (inactive). Consider `COc1ccc(OCC(=O)Nc2nc3c(s2)CCCC3)cc1`, for which the inhibition was 1.9% (inactive). The same measure for `O=C(NCc1ccc(F)cc1)C(=O)c1cn(CC(=O)N2CCCC2)c2ccccc12`: -3% (inactive); for `COc1ccccc1NS(=O)(=O)c1ccc2oc(SC)nc2c1`: -3.1% (inactive); for `CC(=O)Nc1c(-c2ccccc2)c2cc(Br)ccc2[nH]c1=O`: -0.4% (inactive). Take `Cc1ccc2nc(-c3ccncc3)cc(C(=O)Nc3ccc(OC(F)F)cc3)c2c1`: the inhibition was 69.1% (active).

In the case of `O=C(Nc1cccc(O)c1)C1CC(c2cccc(Br)c2)=NO1` (stereo not drawn), the inhibition was 6.5% (inactive). The figure for `O=C(O)CN1C(=O)/C(=C2\C(=O)N(Cc3ccccc3Cl)c3ccccc32)SC1=S` is 96.7% (active); for `O=C(N/N=C1/C(=O)c2cccc3cccc1c23)c1ccc(Cl)cc1` it is 98.9% (active).

Regarding `c1ccc(CCNC2CCCCCC2)cc1`, the inhibition is 14.2% (inactive).

As to `O=C(Nc1cc(-c2nc3ncccc3o2)ccc1Cl)c1cccs1`, the inhibition was -1.1% (inactive). In the case of `Cc1nc2ccccc2c(=O)n1NC(=O)c1ccccc1`, the inhibition is -2% (inactive). Consider `CC1=CC(=O)c2c(O)ccc(O)c2C1=O`, for which the inhibition was 65.2% (active).

For the molecule `COC(=O)C1(CO)NC(c2ccc(C)cc2)C2C(=O)N(c3ccccc3)C(=O)C21` (stereo not drawn), the inhibition was -3.3% (inactive). In the case of `Cc1ccc(-n2nc3c(=O)n(CCCC(=O)NC4CCC(C)CC4)nc(C)c3c2C)cc1` (stereo not drawn), the inhibition is 23.9% (inactive). The same measure for `COc1ccccc1Nc1nn2c(=O)c3ccc(C(=O)NCc4cccnc4)cc3nc2s1`: 97.1% (active). The same measure for `Cc1ccc(NC2CCCN(C(=O)c3ccccn3)C2)cc1C` (stereo not drawn): -5.3% (inactive); for `Fc1cc(F)nc(NCc2ccccc2)n1`: 8.1% (inactive); for `CCC(C)Nc1nc2ccccc2n2c(C)nnc12` (stereo not drawn): 26.9% (inactive). The same measure for `COc1ccc(CC(=O)N/N=C(\C)CC(=O)Nc2ccc(N(C)C)cc2)cc1`: -12.6% (inactive).

Turning to `COc1cccc(N2CCN(c3ccc4nnc(CCC(=O)Nc5ccc(F)cc5F)n4n3)CC2)c1`, the inhibition is 6.6% (inactive).

For `CC(=O)N1c2ccc(S(=O)(=O)N(C)CC(=O)Nc3cccc(C)c3)cc2CC1C` (stereo not drawn), the inhibition was -2.3% (inactive). With `CCn1c(C)c(C)c2cc(C(=O)NCCCN3CCCCC3C)ccc21` (stereo not drawn), the inhibition is -4.1% (inactive). Regarding `CSc1nsc2nc(=O)c(/C=C3\C(C)=Nc4ccccc43)c(N)n12`, the inhibition is 7.5% (inactive). The figure for `COc1ccc(NC2CCCN(C(=O)c3ccc(CSC)o3)C2)cc1OC` (stereo not drawn) is 20.5% (inactive).
